Out of some 290,000 compounds screened, about 890 (0.31%) were called active. Rule as the data show it: active = inhibition mostly above about 52% (no sharp cut-off); inactive = mostly below about 76%. Many of the other results were omitted from the sample, so actives are more common in it than they were.
Test: inhibitors of HIV fusion peptide binding, primary screen, biochemical, uHTS, fluorescence dequenching (AID 1986)
Details: cell-free peptide binding, 30 min, stronger effect = higher value
[1] = measured here: repeat confirmation average inhibition, at 18.6 µM

Row | SMILES | inhibition (at 20 µM) | inhibition [1]
1 | Cc1ccc(Sc2ccc(/C=C3/C(=O)NN(c4ccccc4)C3=O)o2)cc1 | 9.4% (inactive) | 
2 | O=C(Nc1ccn(Cc2ccccc2F)n1)c1ccc(COc2ccc(Br)cc2)cc1 | -0.1% (inactive) | 
3 | COc1cc(C(=O)NC(C)CCc2ccccc2)cc(OC)c1OC (stereo not given) | -1.1% (inactive) | 
4 | O=C1NC(=S)S/C1=C\c1cc2ccccc2nc1N1CCCCC1 | 63.6% (inactive) | 28.2%
5 | Cc1cc[n+](-c2[nH]c(=O)sc2/C=N/N=C(\[O-])c2ccncc2)cc1C | 0% (inactive) | 
6 | CC(C)(C)NC(=O)NC(=O)COC(=O)c1cccc(NS(=O)(=O)c2ccc(F)c(F)c2)c1 | 5.9% (inactive) | 
7 | CCN(CC)c1ccc(C=O)c(OC)c1 | -0.9% (inactive) | 
8 | COc1cc(/C=C2\SC(=S)N(C(C(=O)O)c3ccccc3)C2=O)ccc1O (stereo not given) | 47.4% (inactive) | 
9 | c1ccc(CCn2nnnc2CN2CCc3ccccc32)cc1 | 1.1% (inactive) | 
10 | COc1ccc(CNC(=O)Cn2nc(C(F)(F)F)cc2C)cc1 | -0.1% (inactive) | 
11 | CC1CCc2c(sc(Nc3nc4c(F)cccc4s3)c2C(N)=O)C1 (stereo not given) | 58.8% (active) | 
12 | CN(C)c1ccc(/C=C2\CCCCC2=O)cc1 | 3.4% (inactive) | 
13 | CCOC(=O)c1sc(N/N=C/c2cc(Br)c(O)c(OC)c2)nc1C | 13.2% (inactive) | 
14 | COc1ccc2c(n1)Sc1nc3ccccc3nc1N2 | 82.7% (active) | 
15 | CCc1cc[n+](-c2nc3ccccc3nc2[N-]S(=O)(=O)c2ccc(Br)s2)cc1 | 96.6% (active) | 
16 | N#Cc1c(C(F)(F)F)cc(-c2ccccc2)nc1SCCN1CCOCC1 | 2.6% (inactive) | 
17 | CCOc1ccc(C(Nc2cccnc2)c2cc(Cl)c3cccnc3c2O)cc1 (stereo not given) | 17.1% (inactive) | 
18 | Cc1ccc(/C=C(\C#N)C(=O)Nc2cccc3ncccc23)o1 | 77.8% (active) | 
19 | CCN1CCN(c2cc(N3CCN(C(=O)c4ccco4)CC3)c3c4c(onc24)-c2ccccc2C3=O)CC1 | 10.6% (inactive) | 
20 | N#C/C(=C/c1ccccc1OCc1ccc(F)cc1)c1ccc(C(=O)O)cc1 | 31% (inactive) | 
21 | O=C(Nc1cccc(-c2cn3ccccc3n2)c1)c1cnccn1 | -0.3% (inactive) | 
22 | COc1ccccc1OCCNC(=O)C1CCCCC1 | -0.2% (inactive) | 
23 | CC1=NN(c2ccccc2)C(=O)/C1=C\c1c(C)[nH]n(-c2ccccc2)c1=O | -0.3% (inactive) | 
24 | O=C(NC1CC1)C1CCN(C2CCN(C(=O)Cc3ccc4c(c3)OCO4)CC2)CC1 | 0.5% (inactive) | 
25 | c1ccc(C2=Nc3c(ccc4ccccc34)C(c3ccncc3)=NN2)cc1 | -3% (inactive) | 
26 | O=C1CC(c2ccccc2)=NN1c1nc(-c2ccccc2)cs1 | 58% (active) | 
27 | Cc1ccc(S(=O)(=O)/N=C2/NC(=O)/C(=C/c3ccccc3)S2)cc1 | 59.7% (inactive) | 46.5%
28 | CCOC(=O)c1sc(=S)n(C)c1NC(=O)c1cccc(Br)c1 | -0.1% (inactive) | 

Row | SMILES | inhibition (at 20 µM) | inhibition [1]
29 | CC(C)NCc1cc(Br)ccc1OCc1ccccc1 | 0.8% (inactive) | 
30 | CC1=C/C(=C/N(C)C)C(=O)O1 | 5.9% (inactive) | 
31 | CCOc1ccccc1N1CC(C(=O)Nc2ccccc2N2CCOCC2)CC1=O (stereo not given) | -1.3% (inactive) | 
32 | Cn1nc(-c2ccccc2)c(/C=N/O)c1Cl | -1.8% (inactive) | 
33 | Cc1ccc(O)c(N=Cc2cc(Cc3ccccc3)cc([N+](=O)[O-])c2O)c1 | 58% (inactive) | 14.2%
34 | COc1ccccc1S(=O)(=O)Cc1ccc(C(=O)NCc2ccco2)o1 | 1.6% (inactive) | 
35 | O=C(O)CCCN1C(=O)/C(=C\c2ccc(-c3nc4ccccc4s3)o2)SC1=S | 69.3% (active) | 
36 | O=C(O)c1ccc(-n2c(O)c(C=C3N=c4ccccc4=N3)sc2=S)cc1 | 33.3% (inactive) | 
37 | COc1ccc(/C=C(\C#N)c2nc3ccccc3[nH]2)cc1O | -0.7% (inactive) | 
38 | CC(C)COc1ccc(S(=O)(=O)n2cc(F)c(=O)[nH]c2=O)cc1 | 2.9% (inactive) | 
39 | CC(Oc1ccccc1)C(=O)Nc1oc(-c2ccco2)c(-c2ccco2)c1C#N (stereo not given) | 76.1% (active) | 
40 | CC1CCN(S(=O)C23CC4CC(CC(C4)C2)C3)CC1 (stereo not given) | 1.3% (inactive) | 
41 | COc1cccc2c1C(=O)C=C(C)C2=O | 2.7% (inactive) | 
42 | Cc1cccn2c(=O)c3cc(C(=O)NCCCOC(C)C)sc3nc12 | 1% (inactive) | 
43 | CC1C/C(=C/c2cccs2)C(=O)/C(=C/c2cccs2)C1 (stereo not given) | 68.1% (active) | 
44 | CN1CC=C2C(C#N)=C(N)C(C#N)(C#N)C(CCc3ccccc3)C2C1 (stereo not given) | 64.6% (inactive) | 14.6%
45 | COc1ccc(/C=C(\C#N)c2nc3ccc(C)cc3[nH]2)cc1Oc1ccc(C(F)(F)F)cc1[N+](=O)[O-] | 10% (inactive) | 
46 | CCC(C)(C)NC(=O)CN(C(=O)C(=O)Nc1ccc2c(c1)OCCO2)N1CCOCC1 | 1.2% (inactive) | 
47 | COc1ccc(C=C(c2nc3ccccc3s2)c2nc3ccccc3s2)cc1O | 57.6% (active) | 
48 | Cc1nc(NC(=O)CSc2cc(C)c3ccccc3n2)c(Cl)cc1Cl | -0.4% (inactive) | 
49 | COc1ccccc1/C=c1\sc2nc(-c3ccco3)nn2c1=O | 36.3% (inactive) | 
50 | O=C1c2cccc3c(N4CCCCC4)ccc(c23)C(=O)N1c1cccc(O)c1 | 148% (inactive) | 
51 | Cc1cc(/C=C2/C(=N)N3C(=NC2=O)SN=C3S(C)(=O)=O)c(C)n1-c1ccc(F)cc1 | 75.8% (inactive) | 45.6%
52 | CC(C)(C)c1ccc(NC(=O)C2CCCN(c3cnccn3)C2)cc1 (stereo not given) | -0.1% (inactive) | 
53 | O=C(C[n+]1ccc(C(=O)NCc2ccccc2)cc1)c1ccc(Cl)cc1 | 1.3% (inactive) | 
54 | CCOc1ccc(C(C)NC(=O)c2cccnc2OCC)cc1OCC (stereo not given) | -0.2% (inactive) | 
55 | CCN1CCN(Cc2c(O)ccc3c2O/C(=C\c2ccc(C)cc2)C3=O)CC1 | 40.1% (inactive) | 

From PubChem BioAssay AID1986 (Sanford-Burnham Center for Chemical Genomics, 2009)
